# Laboratory results reported in PubChem BioAssay (NCI).
# The panel holds about 79,000 compounds, 15% with a hit somewhere; the sample as a whole holds those more often. Active and inactive are the calls of the source. Rule as the data show it: active = growth inhibition above about 70%; inactive = the rest.
# Assay: NCI Yeast Anticancer Drug Screen. Data for the sgs1 mgt1 strain (AID 161);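 also: 0% = growth of cultures given vehicle only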
# Settings: S. cerevisiae sgs1 mgt1 strain, at 50.0 µM, stronger effect = higher value
# Method in brief: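 Inhibition of yeast growth, normalised to vehicle-treated controls, is reported for a strain bearing genetic alterations in DNA damage repair.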
row,Structure (SMILES),growth inhibition
1,Nc1ccccc1C(=O)Nc1ccccn1,0.5% (inactive)
2,O=C(NC(=O)c1c(Cl)nc2sccn12)Nc1ccc(Cl)cc1,-4.65% (inactive)
3,CCOC(=O)C(CCc1ccc([N+](=O)[O-])cc1)(CCc1ccc([N+](=O)[O-])cc1)C(=O)OCC,-7.3% (inactive)
4,CCOC(=O)CCCCCCCCCC[N+](CC)(CC)CC(=O)c1ccc(NC(C)=O)cc1,3.5% (inactive)
5,Cc1cccc(C)c1NC(=O)C1C(=O)N(c2c(C)cccc2C)C(=O)/C1=N\NC(N)=S (stereo not given),-37.4% (inactive)
6,CCN(CC)C(=O)C(C(=O)OC)c1ccccc1 (stereo not given),7.8% (inactive)
7,CC(=O)C(Cc1cccc([N+](=O)[O-])c1)Cc1cccc([N+](=O)[O-])c1,-6.6% (inactive)
8,c1ccc(-n2nnnc2-c2nnnn2-c2ccccc2)cc1,-1.5% (inactive)
9,COc1ccc(OC)c(NC(=O)CCC/C(CC(=O)c2ccc(O)c(OC)c2)=N\Nc2ccc([N+](=O)[O-])cc2)c1,-38.5% (inactive)
10,COC(=O)C1c2ccccc2CC(=O)N1N (stereo not given),-20.6% (inactive)
11,C=C1C(C2(C)C=CC(=O)OC3(C)COC(=O)CC32)C(OC=O)C(OC(=O)C(O)C(C)CC)C2(C)C(c3ccoc3)CC(OC(C)=O)C12O (stereo not given),-4.65% (inactive)
12,O=C1OC(=O)c2c1ccc1ccccc21,6.8% (inactive)
13,Cn1c(N)c(N=Cc2ccc(Cl)cc2)c(=O)n(C)c1=O,-5.5% (inactive)
14,COC(=O)c1cc(-c2ccc3ccccc3c2)[nH]c(=O)c1C#N,65.6% (inactive)
15,CC1=NN(c2ccccc2)C(=O)/C1=C(\[O-])c1ccccc1.CC1=NN(c2ccccc2)C(=O)/C1=C(\[O-])c1ccccc1.CC1=NN(c2ccccc2)C(=O)/C1=C(\[O-])c1ccccc1.[Fe+3],-15.1% (inactive)
